These compounds were tested against Glucose transporter (Leishmania mexicana) (UniProt O61059) (assay: ST_JUDE_LEISH: Cytotoxicity at 2uM final concentration against transgenic Leishmania Mexicana promastigotes LmGT2 that are glucose transport deficient and complemented with the L. Mexicana glucose transporter 2. Activity is measured by DNA content using SYBR green in vitro).
Format: functional

Compound | inhibition
N#Cc1ccc2c(c1)CCN(CCC1CCC(NC(=O)/C=C/c3ccc(Cl)c(Cl)c3)CC1)CC2 (stereo not given) | 6.83%
O=C(NC1CCN(Cc2ccsc2)CC1)c1ccc(-c2cccc(C(F)(F)F)c2)s1 | 0.59%
COc1c(C2CCN(CCCCNC(=O)c3ccc(NC(=O)c4ccc(C#N)cc4)cc3)CC2)ccc2c1CCCC2 | 0.9%
CC(C)CCNCc1ccc(OCc2cccc(C(=O)Nc3ccccc3)c2)c(I)c1 | 1.47%
Cc1cccc2nc(-c3cccc(-c4ccc(NC(=O)C(C)CN5CCOCC5)cc4)c3)[nH]c12 (stereo not given) | 4.9%
Cc1cccc2nc(-c3cccc(-c4cccc(CNC(C)C)c4)c3)[nH]c12 | 0.35%
Nc1nc(O)c2c(n1)CCc1c(Br)cccc1-2 | -1.14%
COc1ccc(NC(=O)c2csc(-c3cc(NC(=O)c4ccnc(N5CCCC5)c4)ccc3C)c2)cc1N1CCN(C)CC1 | -1.28%
CC(C)C[C@H](NC(=O)[C@H](Cc1ccccc1)NC(=O)CCN1C(=O)COc2ccc(C(=O)O)cc21)C(=O)NC(CC1CCCCC1)C(O)CC(=O)NCCCn1ccnc1 (stereo not given in full) | 9.78%
CCN(CC)c1ccccc1CNC(=O)c1cc(Cl)c(N)cc1OC | 8.59%
CCCC(=O)Nc1ccc(OCCCN(Cc2ccccc2F)c2ccc(C#N)c(C(F)(F)F)c2)cc1 | 0.71%
N=C1NC(c2ccccc2)(c2ccccc2)C(=O)N1CC=Cc1ccccc1 | 4.83%
COc1cccc2c(NN=Cc3cccc(Cl)c3)cc(C)nc12 | 1.05%
Clc1cc(Nc2ncnc3cc(C#C[C@H]4CCCN4)sc23)cc2nc(Cc3ccccc3)[nH]c12 | -1.61%
CCN(CCCN1CCCCC1)c1cc(C)nc(Nc2ccc(Cl)cc2C)n1 | 1.9%
O=C(Nc1ccc(Cn2ncc(N3CCCNCC3)c(Cl)c2=O)cc1)Nc1cccc(Oc2ccccc2)c1 | 1.79%
CCCCCCC(C)c1cc(OCCN(CC)CC)c2c(c1)OC(C)(C)C=C2c1ccncc1 (stereo not given) | -1.02%
COCCCNc1sc(S(=O)(=O)c2ccccc2)nc1S(=O)(=O)c1ccc(Cl)cc1 | 1.01%
CC(C)Sc1nc2c(c(=O)n1Cc1ccco1)C1(CCCC1)Cc1ccccc1-2 | 6.08%
O=S(=O)(NCCN1CCCC1)c1ccc(-c2cccc(CNC3Cc4ccccc4C3)c2)cc1F | 3.93%

Compound | inhibition
Cc1nc2nc(N)nc(N)c2c(C)c1Cc1cccc(C(N)=O)c1 | -1.43%
COc1ccccc1C1CCN(C2CCC(NC(=O)/C=C/c3ccc4c(c3)OC(F)(F)O4)CC2)CC1 (stereo not given) | 1.28%
Cc1noc(C)c1-c1ccc(C(=C2CCCCCCC2)c2ccc(O)cc2)cc1 | 5.39%
CCCc1cc(OCCCOc2ccccc2)ccc1OCCCON1C(=N)N=C(N)NC1(C)C | 14%
Oc1ccc2c(CNC3CCCCC3)c(O)ccc2c1CNC1CCCCC1 | 0.34%
O=C(NCCN1CCCC1)c1cccc(-c2ccc(-c3nc4ccccc4[nH]3)s2)c1 | 4.63%
Cc1cccn2c(=O)c3cc(C(=O)NC(C)c4ccccc4)c(=N)n(CCc4ccccc4)c3nc12 (stereo not given) | 11.9%
Cc1cccc2nc(-c3cccc(-c4ccc(CNCc5ccccc5)cc4)c3)[nH]c12 | 1.78%
COc1ccc2nc3cc(Cl)ccc3c(NCCN(C)C)c2c1 | 6.53%
Cc1nn(-c2ccccc2)c2sc(C(=O)N(CCCN(C)C)c3nc(-c4ccccc4)cs3)cc12 | 0.07%
CCOC(=O)C(C#N)NC(=O)C=Cc1ccccc1 (stereo not given) | 5.14%
Cc1[nH]c(C)c(C(F)(F)F)c(=O)c1-c1ccc(Oc2ccc(OC(F)(F)F)cc2)cc1 | 0.52%
CCCCN(CCCC)CCNC(=O)c1ccc(-c2nc3cc(Cl)ccc3[nH]2)c(OCC)c1 | 4.26%
Cc1cc(=O)c(-c2ccc(Oc3cccc(OC(F)(F)F)c3)cc2)c(C)[nH]1 | -1.14%
COc1ccc2nccc([C@@H](O)CN3CCC(NCc4ccc5nnsc5c4)CC3)c2c1 | -0.67%
Cc1noc(C)c1-c1ccc2c(Nc3ccccc3C(C)(C)C)c(C(=O)NCc3cccc4ccccc34)cnc2c1 | 0.05%
CCCC/C=C(\Cl)c1ccc(O)c2c1C[C@H]1C[C@H]3[C@H](N(C)C)C(O)=C(C(N)=O)C(=O)[C@@]3(O)C(O)=C1C2=O | 0.16%
Cc1noc(-c2ccc(NC[C@@H](C)NC[C@H](O)c3cccc(Cl)c3)cc2)n1 | 4.26%
O=C(OCc1ccccn1)c1nc2ccccc2[nH]1 | 0.92%
CCn1ccc2c(N3CCCC3=O)cc(C(=O)N[C@@H](Cc3ccccc3)[C@H](O)CNC3CCCCC3)cc21 | 0.18%

From ChEMBL document CHEMBL3433997, “St. Jude Leishmania screening dataset” (2016)
